FAS TE block: blocks the thioesterase domain of human fatty acid synthase; P49327; recombinant FAS-TE, OMFH fluorogenic substrate, fluorescence endpoint; inhibition, % at 15 µM; hit rate 0.67% among 360,000;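 active means compounds whose normalised, plate-corrected inhibition of enzyme fluorescence in the single-dose primary screen is 50% or more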;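 further: 0% = DMSO with enzyme and 100% = substrate without enzyme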
rCAG RNA binder: binds r(CAG) RNA repeats; r(CAG) RNA repeat, TO-PRO-1 dye displacement fluorescence; inhibition, % at 3 µM; hit rate 1.3% among 370,000;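 active means inhibition above the plate cutoff, the mean of all test compounds on that plate plus 3 SD, cut at about 35% in these data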;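 further: 0% = DMSO alone and 100% = 100 µM mitoxantrone as full dye displacement; higher means more dye released from RNA so lower well fluorescence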
MPTP block: permeability transition pore inhibition | isolated mouse mitochondria, Ca2+ swelling absorbance, 30 min | AID 602449 | inhibition, % at 10 µM | hit rate 1.4% among 360,000;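 active means inhibition of 50% or more, scaled per plate between neutral and stimulator controls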;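 further: 0% = DMSO wells given calcium and 100% = 1 mM EGTA wells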
Myeloid diff MLP: compounds promoting myeloid differentiation; calls only at 10 µM; ER-HoxA9 myeloid progenitors, lysozyme-GFP differentiation, flow cytometry; hit rate 1% among 360,000;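 active means normalized GFP-positive differentiation at or above the plate's own cutoff, the solvent-only control mean plus 3 SD; inconclusive means no clear call, values can overlap the other calls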;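 further: cells exposed to compound for four days before flow analysis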
GRIN3A LBD mod: modulators (binders) of human NR3A ligand-binding domain | NR3A LBD differential scanning fluorimetry, Tm shift; 0% = protein alone, 100% = glycine-bound protein | Tm shift relative to glycine control, % at 25 µM | hit rate 2.5% among 340,000 | AID 1259313;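 active means melting temperature shift of at least 10% of the positive control shift, at one fixed dose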
MPTP counter: mitochondrial membrane potential, counter-screen; hit rate 78% among 5,000; shares compounds with MPTP block; isolated mitochondria, Rhodamine 123 fluorescence; inhibition, % at 10 µM; in the data active means inhibition above about 22%;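 further: 0% = DMSO vehicle and 100% = positive control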
MPTP swell DR: dose response confirmation of mitochondrial permeability transition pore inhibitors; shares compounds with MPTP block; isolated mitochondria swelling, absorbance; IC50, µM; hit rate 58% among 780; AID 651561; in the data active means IC50 below about 20 µM
MPTP cs DR: counter-screen for mitochondrial permeability transition pore inhibitors, dose response; hit rate 49% among 780; IC50, µM; AID 651564; isolated mitochondria counterscreen, fluorescence read-out; shares compounds with MPTP block; in the data active means IC50 below about 80 µM
* = called active by the depositor. Only some compounds are listed: those with a hit (about 5.7% of all), similar ones and a draw of the others.

Screening C=CCn1c(=NC(=O)CC)n(C)c2ccccc21 returned FAS TE block -11.8, rCAG RNA binder -0.1, MPTP block -1.3, Myeloid diff MLP inactive and GRIN3A LBD mod -3.5.
Screening C=CCN(C)CC/C=C1\c2ccccc2CSc2ccccc21 returned FAS TE block 4.7, rCAG RNA binder -9.6, MPTP block 74.3*, Myeloid diff MLP inactive, GRIN3A LBD mod 0.0, MPTP counter -1.6, MPTP swell DR 17.5* and MPTP cs DR 73.9*.
Clc1cccc(/C(Cc2nc3ccccc3[nH]2)=N\Nc2ccccc2)c1 was read as FAS TE block 21.3, rCAG RNA binder 12.5, MPTP block 97.1*, Myeloid diff MLP inactive, GRIN3A LBD mod 13.5* and MPTP counter 62.2*.
Screening O=C(COC(=O)c1ccccc1)NCc1cccs1 returned FAS TE block -8.0, rCAG RNA binder 2.4, MPTP block -0.2, Myeloid diff MLP inactive and GRIN3A LBD mod -0.3.
Screening Cc1cccc(Cl)c1-n1nnnc1C1(C)CSCC(=O)N1Cc1ccc(F)cc1 (stereo not drawn) returned rCAG RNA binder 8.5.
Screening COc1ccc(NC(=O)c2cc(C3CCCCN3S(C)(=O)=O)on2)c(C)c1 (stereo not drawn) returned FAS TE block -5.8, rCAG RNA binder 1.1, MPTP block 1.1 and Myeloid diff MLP inactive.
For Cc1ccc2nc(SCc3nc4c(cnn4-c4ccccc4)c(=O)[nH]3)[nH]c2c1 the results were FAS TE block 2.7, rCAG RNA binder 5.7, MPTP block 73.4*, Myeloid diff MLP inactive, GRIN3A LBD mod -2.5 and MPTP counter 85.1*.
Screening Cc1[nH]c2ccccc2c1C(=O)/C=C/c1ccccc1 returned FAS TE block 4.1, rCAG RNA binder 6.8, MPTP block -2.0, Myeloid diff MLP inactive and GRIN3A LBD mod -2.1.
CN1C(=O)C(N=Nc2ccc([N+](=O)[O-])cc2)SC1=S (stereo not drawn) was read as FAS TE block -0.3, rCAG RNA binder 5.0, MPTP block 111.7*, Myeloid diff MLP inactive, GRIN3A LBD mod -11.6 and MPTP counter 69.3*.
O=[N+]([O-])c1ccc(-c2nc3ccc([N+](=O)[O-])cc3[nH]2)cc1 was read as FAS TE block 12.4, rCAG RNA binder 5.3, MPTP block 105.1*, Myeloid diff MLP inactive, GRIN3A LBD mod -2.1 and MPTP counter 92.4*.
`O=C(Cc1ccc(S(=O)(=O)N2CCOCC2)s1)Nc1cc(C(F)(F)F)cc(C(F)(F)F)c1` gave FAS TE block 34.2, rCAG RNA binder 4.4, MPTP block 69.3*, Myeloid diff MLP inactive, GRIN3A LBD mod 17.3* and MPTP counter 77.9*.
For CCOC(=O)C1CCCN(C(=O)Cn2nc(C)n3c(cc4c(OC)cccc43)c2=O)C1 (stereo not drawn) the results were FAS TE block -5.7, rCAG RNA binder -5.2, MPTP block -1.3, Myeloid diff MLP inactive and GRIN3A LBD mod -1.1.
For CN1CCN(/N=C/c2ccc(N(c3ccccc3)c3ccccc3)cc2)CC1 the results were FAS TE block 21.0, rCAG RNA binder -5.8, MPTP block 81.3*, Myeloid diff MLP inactive, GRIN3A LBD mod -1.2 and MPTP counter -14.9.
For COc1ccc2nc(N=Nc3ccc(N(C)C)cc3)sc2c1 the results were FAS TE block 0.3, rCAG RNA binder 4.8, MPTP block 7.8, Myeloid diff MLP inactive and GRIN3A LBD mod -1.9.
O=C(Nc1ccc(F)cc1)C1C(c2ccccc2)C1(Cl)Cl (stereo not drawn) was read as FAS TE block 22.5, rCAG RNA binder 0.0, MPTP block 91.6*, Myeloid diff MLP inactive, GRIN3A LBD mod -0.1 and MPTP counter 90.2*.
`Cc1[nH]nc2c1C(Cc1ccccc1)C(C#N)=C(N)O2` (stereo not drawn) gave FAS TE block -9.1, rCAG RNA binder 0.8, MPTP block -1.0, Myeloid diff MLP inactive and GRIN3A LBD mod -3.2.
Screening C=CCn1cccc(/C=C/C(=O)c2ccc(C(C)(C)C)cc2)c1=S returned FAS TE block -3.9, rCAG RNA binder 6.2, MPTP block 77.0*, Myeloid diff MLP inconclusive, GRIN3A LBD mod -2.4 and MPTP counter 4.4.
For CCCCCc1ccc(CC(=O)Nn2c(C)nc3ccccc3c2=O)cc1 the results were FAS TE block 14.9, rCAG RNA binder 3.6, MPTP block 72.1*, GRIN3A LBD mod -8.2 and MPTP counter 67.6*.
For COc1ccc(S(=O)(=O)Nc2ccc3c(c2)C(=O)N([C@H](C)CO)C[C@H](C)[C@@H](CN(C)S(=O)(=O)c2cn(C)cn2)OCCCC[C@H](C)O3)cc1 the results were FAS TE block -1.8, rCAG RNA binder 4.1, MPTP block -1.1 and Myeloid diff MLP inactive.
Screening CC1=NN(c2ccc(Cl)c(C(=O)O)c2)C(=O)/C1=C\c1ccc(-c2ccc(C(=O)O)cc2)o1 returned FAS TE block -6.9, rCAG RNA binder 7.6, MPTP block 2.4, Myeloid diff MLP inactive and GRIN3A LBD mod 1.6.
Cc1oc2cc([N+](=O)[O-])c(O)c([N+](=O)[O-])c2c1C(=O)c1ccc(Cl)cc1 was read as FAS TE block 9.5, rCAG RNA binder 35.6*, MPTP block 76.1*, Myeloid diff MLP inactive, GRIN3A LBD mod -3.0 and MPTP counter 58.5*.
`O=C(NCc1cccnc1)c1ccc(-c2ccc(F)c(F)c2)c2ccoc12` gave FAS TE block 4.6, rCAG RNA binder 0.9, MPTP block 92.1*, Myeloid diff MLP inactive and MPTP counter 83.7*.
For Cn1c(-c2ccccc2)cccc1=O the results were FAS TE block -6.6, rCAG RNA binder -2.2, MPTP block -1.0, Myeloid diff MLP inactive and GRIN3A LBD mod -1.3.
`CN[C@H]1C[C@H]2c3[nH]c4c(-c5ccc6c(c5)OCO6)cccc4c3CCN2C(=O)[C@H]1[C@H](C)O` gave rCAG RNA binder 1.3.
For Cc1cc(C(=O)OCC(N)=O)c(C)n1-c1ccccc1 the results were FAS TE block -1.7, rCAG RNA binder -2.4, MPTP block -2.2, Myeloid diff MLP inactive and GRIN3A LBD mod -1.2.
Screening N#CC1=C(N)N2C(=C(C#N)C1c1cccc(Br)c1)Nc1ccccc12 (stereo not drawn) returned FAS TE block -1.0, rCAG RNA binder 6.6, MPTP block 85.5*, Myeloid diff MLP inactive, GRIN3A LBD mod 23.9* and MPTP counter 55.1*.
Screening COc1ccc(CC(NC(C)=O)C(=O)N2CCN(C(=O)Nc3ccc(Cl)cc3)CC2)cc1OC (stereo not drawn) returned FAS TE block -2.8, rCAG RNA binder -2.9, MPTP block 55.2*, Myeloid diff MLP inactive, GRIN3A LBD mod 3.8 and MPTP counter 72.6*.
COCc1c(C(=O)N/N=C\c2cccs2)nnn1-c1nonc1N was read as FAS TE block -2.0, rCAG RNA binder -1.8, MPTP block -0.7, Myeloid diff MLP inactive and GRIN3A LBD mod -16.8.
Screening C=CCNC(=O)c1ccc(C2SCC(=O)N2Cc2ccco2)cc1 (stereo not drawn) returned FAS TE block -1.8, rCAG RNA binder 7.8, MPTP block 0.1, Myeloid diff MLP inactive and GRIN3A LBD mod -2.3.
